# Measured values published in PMC5540273 (PLoS ONE, 2017).
# What was measured:
# Settings in all cases: concentration: 1 μM,replicates: in singlicate; n = 1
# CSNK1G1 = test system: CSNK1G1
# CSNK1G2 = test system: CSNK1G2
# CSNK1G3 = test system: CSNK1G3
# CSNK2A1 = test system: CSNK2A1
# CSNK2A2 = test system: CSNK2A2
# CTK = test system: T1, CTK
# T1 construct: gene MATK
# DAPK1 = test system: DAPK1
# DAPK2 = test system: DAPK2
# DAPK3 = test system: DAPK3
# DCAMKL1 = test system: T2, DCAMKL1
# T2 construct: gene DCLK1
# DCAMKL2 = test system: T3, DCAMKL2
# T3 construct: gene DCLK2
# DCAMKL3 = test system: T4, DCAMKL3
# T4 construct: gene DCLK3
# DDR1 = test system: DDR1
# DDR2 = test system: DDR2
# DLK = test system: T5, DLK
# T5 construct: gene MAP3K12
# DMPK2 = test system: T6, DMPK2
# T6 construct: gene CDC42BPG
# DMPK = test system: DMPK
# DRAK1 = test system: T7, DRAK1
# T7 construct: gene STK17A
# DRAK2 = test system: T8, DRAK2
# T8 construct: gene STK17B
# DYRK1A = test system: DYRK1A
# 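Further: KINOMEscan kinase panel screen.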
Structure (SMILES),%Inh (CSNK1G1) [%],%Inh (CSNK1G2) [%],%Inh (CSNK1G3) [%],%Inh (CSNK2A1) [%],%Inh (CSNK2A2) [%],%Inh (CTK) [%],%Inh (DAPK1) [%],%Inh (DAPK2) [%],%Inh (DAPK3) [%],%Inh (DCAMKL1) [%],%Inh (DCAMKL2) [%],%Inh (DCAMKL3) [%],%Inh (DDR1) [%],%Inh (DDR2) [%],%Inh (DLK) [%],%Inh (DMPK2) [%],%Inh (DMPK) [%],%Inh (DRAK1) [%],%Inh (DRAK2) [%],%Inh (DYRK1A) [%]
OCCn1cc(-c2cnc3nnn(Cc4ccc5ncccc5c4)c3n2)cn1,1,0,9,0,0,0,0,0,0,66,0,0,0,4,0,0,0,10,12,0
Cc1ccn2nc(-c3ccc(F)cc3)c(-c3ccncc3)c2c1.Cl [GW457859],29,12,31,0,14,0,15,6,0,10,0,0,75,82,44,75,0,2,0,0
Cl.Nc1n[nH]c2cc(-c3ccccn3)ccc12 [GSK2189892],11,0,31,0,0,0,0,0,19,19,0,0,16,0,4,0,0,37,0,10
O=C(Nc1ccccc1)c1cccc(Oc2ccc3nccn3n2)c1,10,6,0,0,11,28,100,0,0,0,40,0,45,42,1,6,11,7,14,0
CS(=O)(=O)Nc1ccc(-c2ccnc3[nH]ccc23)cc1 [GSK993273],0,0,17,0,16,0,73,54,89,6,0,0,0,0,83,13,51,99.2,20,88
O=C(Nc1cccc(Oc2ccc3nccn3n2)c1)Nc1cccc(C(F)(F)F)c1,0,0,26,0,3,49,14,0,0,0,15,0,99.3,97.8,3,15,0,0,0,0
Cc1ccc2c(-c3ccnc(Nc4ccc(C(F)(F)F)cc4)n3)cnn2n1 [GW819776],0,14,0,18,35,24,19,0,25,34,0,0,0,4,0,9,0,37,13,37
CCNCC(Cc1ccccc1)NC(=O)c1cc(Br)c(-c2ccnc3[nH]ccc23)s1.Cl.Cl (centres unmarked) [GSK1383280],8,5,46,87,71,0,7,9,28,42,0,40,8,18,11,90,23,0,0,37
COC(=O)c1cccc(NC(=O)NC2CCN(c3ccnc(NCc4ccc(F)cc4)n3)CC2)c1 [GSK1379860],0,0,9,7,0,1,0,0,3,0,18,3,18,0,17,12,0,0,34,18
COc1cc2c(Nc3ccc(NC(=O)c4ccccc4)cc3)ncnc2cc1OCCCN1CCOCC1 [GSK301329],0,0,3,9,14,32,0,0,0,13,26,0,0,0,89,0,0,0,0,25
